Experimental data from PubChem BioAssay AID1159580 (chemical genetic matrix, 2015).
The whole screen tested about 5,500 compounds, of which about 2,000 (36%) were called active. Roughly 18% stayed inconclusive and do not appear here. Cut-off read from the data, not from the text of the source: active = normalized growth mostly below about 0.91 (no sharp cut-off); inconclusive = no clear call, values can overlap the other calls; inactive = mostly above about 0.92. The list shows a part of the results.

Test: chemical genetic growth profiling, strain panel (AID 1159580);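 note: tested at 20 µM; growth read once vehicle control cultures reached saturation at 30 °C; 1 = growth at the plate median or of vehicle wells; lower values mean less growth of the strain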
Details: growth OD

Measured: normalized growth

C[C@@H]1CC[C@@]23CCC4(C)[C@@](C=CC5[C@@]6(C)CC[C@H](O)C(C)(C)C6CC[C@]54C)(OC2=O)C3[C@H]1C (stereo partly drawn)
inactive: S. cerevisiae deletion strains, locus YJR043C, strain POL32, hits give low values 1 | S. cerevisiae deletion strains, locus YJR066W, strain TOR1, hits give low values 0.991 | S. cerevisiae deletion strains, locus YJR075W, strain HOC1, hits give low values 1.02 | S. cerevisiae deletion strains, locus YKL085W, strain MDH1 (second series), hits give low values 1 | S. cerevisiae deletion strains, locus YKL085W, strain MDH1, hits give low values 1 | S. cerevisiae deletion strains, locus YKL160W, strain elf1, hits give low values 1.01 | S. cerevisiae deletion strains, locus YKL190W, strain CNB1, hits give low values 1.01 | S. cerevisiae deletion strains, locus YKR001C, strain vps1, hits give low values 1.06 | S. cerevisiae deletion strains, locus YKR026C, strain gcn3, hits give low values 1.01 | S. cerevisiae deletion strains, locus YKR091W, strain srl3, hits give low values 1 | S. cerevisiae deletion strains, locus YLL001W, strain dnm1, hits give low values 1.02 | S. cerevisiae deletion strains, locus YLL026W, hits give low values 1 | S. cerevisiae deletion strains, locus YLL041C, strain sdh2, hits give low values 1 | S. cerevisiae deletion strains, locus YLR027C, strain aat2, hits give low values 1 | S. cerevisiae deletion strains, locus YLR039C, strain RIC1, hits give low values 1.09 | S. cerevisiae deletion strains, locus YLR058C, strain SHM2, hits give low values 1.02 | S. cerevisiae deletion strains, locus YLR102C, strain apc9, hits give low values 1.03 | S. cerevisiae deletion strains, locus YLR113W, strain HOG1, hits give low values 1.02 | S. cerevisiae deletion strains, locus YLR221C, strain rsa3, hits give low values 0.998 | S. cerevisiae deletion strains, locus YLR258W, strain gsy2, hits give low values 0.996 | S. cerevisiae deletion strains, locus YLR262C, strain YPT6 (second series), hits give low values 1.02 | S. cerevisiae deletion strains, locus YLR262C, strain YPT6, hits give low values 1.09 | S. cerevisiae deletion strains, locus YLR268W, strain sec22, hits give low values 1.03 | S. cerevisiae deletion strains, locus YLR320W, strain mms22, hits give low values 1.01 | S. cerevisiae deletion strains, locus YLR330W, strain CHS5, hits give low values 1.03 | S. cerevisiae deletion strains, locus YLR342W, strain FKS1 (second series), hits give low values 1.02 | S. cerevisiae deletion strains, locus YLR342W, strain FKS1, hits give low values 1.01 | S. cerevisiae deletion strains, locus YLR357W, strain rsc2, hits give low values 1.07 | S. cerevisiae deletion strains, locus YLR370C, strain arc18, hits give low values 1.01 | S. cerevisiae deletion strains, locus YLR384C, strain iki3, hits give low values 0.981 | S. cerevisiae deletion strains, locus YLR418C, strain cdc73, hits give low values 1.07 | S. cerevisiae deletion strains, locus YML016C, strain PPZ1, hits give low values 1.01 | S. cerevisiae deletion strains, locus YML032C, strain rad52, hits give low values 1.02 | S. cerevisiae deletion strains, locus YML120C, strain ndi1, hits give low values 1 | S. cerevisiae deletion strains, locus YML124C, strain tub3, hits give low values 1 | S. cerevisiae deletion strains, locus YMR058W, strain fet3, hits give low values 1 | S. cerevisiae deletion strains, locus YMR078C, strain ctf18, hits give low values 0.991 | S. cerevisiae deletion strains, locus YMR125W, strain sto1, hits give low values 1.01 | S. cerevisiae deletion strains, locus YMR129W, hits give low values 0.997 | S. cerevisiae deletion strains, locus YMR205C, strain PFK2, hits give low values 1.02 | S. cerevisiae deletion strains, locus YMR223W, strain ubp8, hits give low values 1.08 | S. cerevisiae deletion strains, locus YMR231W, strain pep5, hits give low values 0.98 | S. cerevisiae deletion strains, locus YMR307W, strain GAS1, hits give low values 1.13 | S. cerevisiae deletion strains, locus YNL067W, strain RPL9B, hits give low values 1.01 | S. cerevisiae deletion strains, locus YNL071W, strain lat1, hits give low values 1.01 | S. cerevisiae deletion strains, locus YNL183C, strain NPR1, hits give low values 0.998 | S. cerevisiae deletion strains, locus YNL209W, strain ssb2, hits give low values 1.01 | S. cerevisiae deletion strains, locus YNL233W, strain BNI4, hits give low values 1.05 | S. cerevisiae deletion strains, locus YNL248C, strain rpa49, hits give low values 1.01 | S. cerevisiae deletion strains, locus YNL250W, strain rad50, hits give low values 1 | S. cerevisiae deletion strains, locus YNL271C, strain bni1, hits give low values 0.994 | S. cerevisiae deletion strains, locus YNL298W, strain CLA4, hits give low values 1 | S. cerevisiae deletion strains, locus YNL307C, strain MCK1, hits give low values 1 | S. cerevisiae deletion strains, locus YNL322C, strain KRE1 (second series), hits give low values 0.998 | S. cerevisiae deletion strains, locus YNR049C, strain mso1, hits give low values 1.01 | S. cerevisiae deletion strains, locus YNR052C, strain pop2, hits give low values 1.02 | S. cerevisiae deletion strains, locus YOL006C, strain TOP1, hits give low values 1.08 | S. cerevisiae deletion strains, locus YOL147C, strain pex11, hits give low values 1.01 | S. cerevisiae deletion strains, locus YOR001W, strain rrp6, hits give low values 1 | S. cerevisiae deletion strains, locus YOR061W, strain CKA2, hits give low values 1.01 | S. cerevisiae deletion strains, locus YOR069W, strain VPS5, hits give low values 1.01 | S. cerevisiae deletion strains, locus YOR070C, strain gyp1, hits give low values 1.03 | S. cerevisiae deletion strains, locus YOR080W, strain dia2, hits give low values 1.09 | S. cerevisiae deletion strains, locus YOR083W, strain WHI5, hits give low values 1.01 | S. cerevisiae deletion strains, locus YOR106W, strain vam3, hits give low values 1.02 | S. cerevisiae deletion strains, locus YOR136W, strain idh2, hits give low values 1.06 | S. cerevisiae deletion strains, locus YOR144C, strain elg1, hits give low values 0.997 | S. cerevisiae deletion strains, locus YOR184W, strain ser1, hits give low values 1.05 | S. cerevisiae deletion strains, locus YOR231W, strain MKK1, hits give low values 1.02 | S. cerevisiae deletion strains, locus YOR265W, strain rbl2, hits give low values 1.01 | S. cerevisiae deletion strains, locus YOR270C, strain vph1, hits give low values 1.05 | S. cerevisiae deletion strains, locus YOR290C, strain snf2, hits give low values 1 | S. cerevisiae deletion strains, locus YOR316C, strain cot1, hits give low values 1.03 | S. cerevisiae deletion strains, locus YPL051W, strain arl3, hits give low values 1.02 | S. cerevisiae deletion strains, locus YPL055C, strain LGE1, hits give low values 1.06 | S. cerevisiae deletion strains, locus YPL078C, strain atp4, hits give low values 1.02 | S. cerevisiae deletion strains, locus YPL106C, strain sse1, hits give low values 1.03 | S. cerevisiae deletion strains, locus YPL240C, strain hsp82, hits give low values 1 | S. cerevisiae deletion strains, locus YPL256C, strain CLN2, hits give low values 1.06 | S. cerevisiae deletion strains, locus YPR119W, strain clb2, hits give low values 0.986 | S. cerevisiae deletion strains, locus YPR141C, strain kar3, hits give low values 1 | S. cerevisiae deletion strains, locus YPR163C, strain tif3, hits give low values 1 | S. cerevisiae deletion strains, locus YPR167C, strain met16, hits give low values 1.05 | S. cerevisiae deletion strains, strain wtn01, hits give low values 1 | S. cerevisiae strains, strain wild type, hits give low values 1.02
active: S. cerevisiae deletion strains, locus YKL009W, strain mrt4, hits give low values 1.26 [resistant] | S. cerevisiae deletion strains, locus YLR371W, strain rom2, hits give low values 1.29 [resistant] | S. cerevisiae deletion strains, locus YOL012C, strain htz1 2.58 [resistant]
